Screening data: PubChem, Broad Institute
Rows were chosen to be rich in hits. Some 4.8% of all compounds tested hit in one or more screens of this group.
ALR inh = inhibitors of human ALR sulfhydryl oxidase, primary screen, biochemical, H2O2 detection, HRP-luminol luminescence, single point. FAD-linked sulfhydryl oxidase ALR (Homo sapiens), P55789. actives 3.8% (n = 290,000). inhibition, % (concentration not given with the values). purified ALR, DTT oxidation;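 active = mean replicate inhibition above about 79%, with every replicate also reaching it, limit read from the data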
Target sequence (P55789 whole entry, looked up): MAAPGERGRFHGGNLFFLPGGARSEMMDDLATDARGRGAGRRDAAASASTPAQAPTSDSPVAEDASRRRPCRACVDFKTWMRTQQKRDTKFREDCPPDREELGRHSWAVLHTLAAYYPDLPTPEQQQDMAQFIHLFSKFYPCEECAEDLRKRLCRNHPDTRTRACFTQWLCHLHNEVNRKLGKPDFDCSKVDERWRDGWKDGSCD
HIF act = HIF pathway transcriptional activators, primary screen, cell-based, U2OS HRE-luciferase, luminescence; U2OS HRE-luciferase reporter; normalized: DMSO 0%, desferrioxamine 100%; activation, % at 7.5 µM (by protocol); actives 0.32% (n = 300,000);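 active = mean activation of at least 10% of the iron chelator positive control signal, with at least half of replicates also reaching 10%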
SUMO Mot1 rescue = yeast Mot1-301 growth rescue at high temperature, primary screen, SUMOylation pathway inhibitor project, S. cerevisiae, ATP luminescence, 38.5C; S. cerevisiae Mot1-301 growth rescue; percent above DMSO median, 100 means doubled; growth rescue, % at 18.8 µM; actives 1% (n = 320,000); AID 2716, 2010;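 active = every valid replicate shows activation above 250% relative to neutral control wells; inactive = the rest, any valid replicate at or below 250%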;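 also: OY570 slx delta 5 strain wells were the positive control but not used for scaling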
AI-2 QS modul = Vibrio harveyi AI-2 quorum sensing modulators, primary screen, JMH597 strain, luminescence/OD600 ratio. activity change, % at 7.5 µM. actives 0.4% (n = 300,000). Vibrio harveyi JMH597 AI-2 luminescence/OD600 ratio, 9 h; hits give low values; strain lacks LuxN and CqsS sensors; 0 = neutral-control median. AID 2094, 2009; in the data active = activity change below about -75%, passing the limit was not always enough;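 also: luminescence divided by OD600 gain over 9 h not by final OD600 alone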
Active calls of the source: *; nt = no result given.

SMILES | ALR inh | HIF act | SUMO Mot1 rescue | AI-2 QS modul
COc1ccc(OCC(O)CN2CCN(c3ccc(OC)cc3)CC2)cc1 (stereo unspecified) | 99* | 1 | -5 | 7
CCCCCCCCCCCCN1[C@@H](CC(C)=O)c2cc(C(F)(F)F)ccc2S1(=O)=O | -4 | 1 | 9 | 7
CC(=O)NC(C)c1cc(Cl)c2cccnc2c1O (stereo unspecified) | 2 | nt | -15 | nt
Cc1nn2cc(-c3ccc(N)cc3)nc2s1 | 98* | 2 | 14 | 18
Cc1cc(C)nc(N/N=C/c2ccc(N3CCOCC3)cc2)n1 | 97* | 0 | -6 | 7
CCN(CC)c1ccc(Nc2nc(Cl)ncc2Br)cc1 | 99* | -1 | 10 | 17
O=C(NC1CCCC1)C(c1cccnc1)N(C(=O)c1csnn1)c1ccc(F)cc1 (stereo unspecified) | -14 | 0 | 16 | -2
O=C(O)c1ccccc1N=Nc1ccc(O)cc1 | 99* | 0 | -3 | 17
O=C(NCc1ccccc1F)c1ccncc1 | nt | 0 | -10 | 6
Cc1ccc(Nc2c(-c3ccc(C)o3)nc3ncccn23)cc1 | nt | 1 | 7 | 10
Nc1nc(CSc2ncn(-c3ccccc3)n2)cs1 | 98* | 1 | -11 | 28
CCOC(=O)C1CCCN(C(=O)c2[nH]c3ccc(OC)cc3c2C)C1 (stereo unspecified) | -16 | -1 | -6 | 14
COc1ccccc1CNC(=O)c1cccnc1 | -1 | 1 | -13 | -2
COc1ccc([C@@H]2[C@@H](C(=O)C(C)(C)C)N3N=Cc4ccccc4[C@@H]3C23C(=O)OC(C)(C)OC3=O)cc1OC | 8 | 0 | -23 | 26
COc1ccc(CNc2ccc3c(c2)ncn3C)cc1OC | 31 | 0 | 8 | 13
O=C(Nc1ccccc1F)c1ccc2ncsc2c1 | nt | 2 | -17 | 7
COc1ccc(N2CCN(CCCNC(=O)C(=O)c3c[nH]c4ccccc34)CC2)cc1 | 20 | 0 | -18 | 11
N#Cc1ccc(NC(=O)Cn2cnc(S(=O)(=O)N3CCCC3)c2)cc1 | -4 | 0 | -6 | 28
Cc1ccc(S(=O)(=O)c2ccc([N+](=O)[O-])cn2)cc1 | 89* | 3 | 80 | -43
COc1cc(/C=N/NC(=O)CSc2ccccn2)ccc1O | 98* | 0 | -6 | 14
COc1cc(C(=O)NC(=S)NNC(=O)c2cnccn2)cc(OC)c1OC | 96* | 0 | -5 | -38
N#Cc1c(-c2cccnc2)cc(-c2ccccc2)nc1N | nt | -1 | 0 | 12
CCOc1ccc(-c2nc(=S)[nH][nH]2)cc1 | nt | 1 | 2 | -45
Oc1c(Br)cc(/C=N/NC(=S)NCc2ccco2)cc1Br | 89* | 0 | 5 | 86
CCn1c(N)c(C(N)=O)sc1=S | 98* | 0 | -5 | 18
SMILES | ALR inh | HIF act | SUMO Mot1 rescue | AI-2 QS modul
C(=C\n1nnc2ccccc21)/c1ccc[nH]1 | 25 | 0 | 2 | -22
Nc1ccccc1NC(=O)c1ccccc1 | nt | 25* | 143 | 15
CCCCCNC(=O)Cc1ccc(S(=O)(=O)N2CCOCC2)s1 | -6 | 0 | 0 | 17
O=C(NCc1ccco1)c1cc(-c2ccccc2)on1 | -2 | 12* | -9 | 2
Cc1nc2sccn2c(=O)c1S(=O)(=O)N1CCN(c2ccccc2)CC1 | 72 | 0 | 127 | -3
COc1ccccc1CN(C)C(=O)c1ccc(S(=O)(=O)Nc2c(C)n(C)n(-c3ccccc3)c2=O)cc1 | -5 | nt | 7 | nt
CCCCN1C(=O)CCC(C(=O)O)C1c1ccc([N+](=O)[O-])cc1 (stereo unspecified) | -6 | 1 | -9 | -8
Cc1oc(-c2ccccc2Cl)nc1CS(=O)(=O)CC(=O)NCCc1ccccc1 | 70 | 0 | 7 | 6
COc1cccc(NC(=O)CSc2nn3c(=O)c(C)nnc3s2)c1 | 99* | 0 | -15 | 17
CC1CCN(CCCNC(=O)c2ccc3c(Cl)c4c(nc3c2)CCCC4)CC1 | 90* | 3 | nt | 9
Cc1cccc2nc(CSCc3ccco3)cn12 | 98* | 2 | 2 | 15
